The results in this text go back to the supplement of paper PMC10849652.

About 7,900 targets were measured; listed, in parts, are those with a hit and a random draw of the rest. About 0.6% of all pairs of compound and target were hits. A number with no mark means an inactive call.

UniProt P09668, sequence (P09668 whole entry, looked up): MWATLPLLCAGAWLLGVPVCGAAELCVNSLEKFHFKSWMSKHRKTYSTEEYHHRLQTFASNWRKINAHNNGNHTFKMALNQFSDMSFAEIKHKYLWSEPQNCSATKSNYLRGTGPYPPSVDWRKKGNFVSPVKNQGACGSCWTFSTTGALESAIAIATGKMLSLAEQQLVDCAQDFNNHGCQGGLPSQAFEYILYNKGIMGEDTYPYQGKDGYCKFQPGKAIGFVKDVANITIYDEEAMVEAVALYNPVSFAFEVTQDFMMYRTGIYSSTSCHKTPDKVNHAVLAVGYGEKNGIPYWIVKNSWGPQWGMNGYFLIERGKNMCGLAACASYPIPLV
UniProt Q9UJU6, sequence (Q9UJU6 whole entry, looked up): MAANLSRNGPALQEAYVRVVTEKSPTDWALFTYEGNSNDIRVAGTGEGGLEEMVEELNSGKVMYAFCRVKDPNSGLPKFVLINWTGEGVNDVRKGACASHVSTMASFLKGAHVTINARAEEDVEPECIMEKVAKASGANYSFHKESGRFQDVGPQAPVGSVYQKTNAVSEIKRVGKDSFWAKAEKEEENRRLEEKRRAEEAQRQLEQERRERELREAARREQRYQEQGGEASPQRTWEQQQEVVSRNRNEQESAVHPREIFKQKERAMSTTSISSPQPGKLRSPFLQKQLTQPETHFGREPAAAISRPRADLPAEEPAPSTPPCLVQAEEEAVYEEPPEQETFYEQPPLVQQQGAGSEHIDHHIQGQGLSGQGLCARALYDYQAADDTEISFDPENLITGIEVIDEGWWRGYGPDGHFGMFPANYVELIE
UniProt Q96A65, sequence (Q96A65 whole entry, looked up): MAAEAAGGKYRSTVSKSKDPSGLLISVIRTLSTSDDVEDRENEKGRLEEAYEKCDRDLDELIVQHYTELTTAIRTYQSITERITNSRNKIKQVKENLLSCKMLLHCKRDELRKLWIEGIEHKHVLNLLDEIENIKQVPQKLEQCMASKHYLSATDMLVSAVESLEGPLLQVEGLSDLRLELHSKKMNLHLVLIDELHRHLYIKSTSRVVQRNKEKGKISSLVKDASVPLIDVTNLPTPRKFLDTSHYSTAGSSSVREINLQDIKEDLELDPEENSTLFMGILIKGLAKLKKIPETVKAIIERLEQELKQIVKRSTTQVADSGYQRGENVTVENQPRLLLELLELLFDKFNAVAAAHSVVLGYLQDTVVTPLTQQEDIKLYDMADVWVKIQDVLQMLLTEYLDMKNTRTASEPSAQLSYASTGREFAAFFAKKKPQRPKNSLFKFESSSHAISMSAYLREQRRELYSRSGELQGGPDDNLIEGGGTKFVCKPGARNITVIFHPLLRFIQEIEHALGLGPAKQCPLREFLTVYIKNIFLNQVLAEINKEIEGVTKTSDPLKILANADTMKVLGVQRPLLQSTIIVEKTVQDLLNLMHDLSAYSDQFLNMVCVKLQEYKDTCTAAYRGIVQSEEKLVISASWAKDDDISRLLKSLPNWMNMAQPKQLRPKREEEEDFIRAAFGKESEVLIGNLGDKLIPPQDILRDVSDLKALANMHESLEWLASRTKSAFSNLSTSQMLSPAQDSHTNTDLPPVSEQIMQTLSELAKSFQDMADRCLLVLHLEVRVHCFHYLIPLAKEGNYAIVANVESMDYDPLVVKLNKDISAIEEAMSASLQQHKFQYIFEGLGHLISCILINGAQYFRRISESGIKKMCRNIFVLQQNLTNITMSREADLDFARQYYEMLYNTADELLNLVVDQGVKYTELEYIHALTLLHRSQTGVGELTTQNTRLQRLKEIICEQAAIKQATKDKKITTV
UniProt P39880, sequence (P39880 whole entry, looked up): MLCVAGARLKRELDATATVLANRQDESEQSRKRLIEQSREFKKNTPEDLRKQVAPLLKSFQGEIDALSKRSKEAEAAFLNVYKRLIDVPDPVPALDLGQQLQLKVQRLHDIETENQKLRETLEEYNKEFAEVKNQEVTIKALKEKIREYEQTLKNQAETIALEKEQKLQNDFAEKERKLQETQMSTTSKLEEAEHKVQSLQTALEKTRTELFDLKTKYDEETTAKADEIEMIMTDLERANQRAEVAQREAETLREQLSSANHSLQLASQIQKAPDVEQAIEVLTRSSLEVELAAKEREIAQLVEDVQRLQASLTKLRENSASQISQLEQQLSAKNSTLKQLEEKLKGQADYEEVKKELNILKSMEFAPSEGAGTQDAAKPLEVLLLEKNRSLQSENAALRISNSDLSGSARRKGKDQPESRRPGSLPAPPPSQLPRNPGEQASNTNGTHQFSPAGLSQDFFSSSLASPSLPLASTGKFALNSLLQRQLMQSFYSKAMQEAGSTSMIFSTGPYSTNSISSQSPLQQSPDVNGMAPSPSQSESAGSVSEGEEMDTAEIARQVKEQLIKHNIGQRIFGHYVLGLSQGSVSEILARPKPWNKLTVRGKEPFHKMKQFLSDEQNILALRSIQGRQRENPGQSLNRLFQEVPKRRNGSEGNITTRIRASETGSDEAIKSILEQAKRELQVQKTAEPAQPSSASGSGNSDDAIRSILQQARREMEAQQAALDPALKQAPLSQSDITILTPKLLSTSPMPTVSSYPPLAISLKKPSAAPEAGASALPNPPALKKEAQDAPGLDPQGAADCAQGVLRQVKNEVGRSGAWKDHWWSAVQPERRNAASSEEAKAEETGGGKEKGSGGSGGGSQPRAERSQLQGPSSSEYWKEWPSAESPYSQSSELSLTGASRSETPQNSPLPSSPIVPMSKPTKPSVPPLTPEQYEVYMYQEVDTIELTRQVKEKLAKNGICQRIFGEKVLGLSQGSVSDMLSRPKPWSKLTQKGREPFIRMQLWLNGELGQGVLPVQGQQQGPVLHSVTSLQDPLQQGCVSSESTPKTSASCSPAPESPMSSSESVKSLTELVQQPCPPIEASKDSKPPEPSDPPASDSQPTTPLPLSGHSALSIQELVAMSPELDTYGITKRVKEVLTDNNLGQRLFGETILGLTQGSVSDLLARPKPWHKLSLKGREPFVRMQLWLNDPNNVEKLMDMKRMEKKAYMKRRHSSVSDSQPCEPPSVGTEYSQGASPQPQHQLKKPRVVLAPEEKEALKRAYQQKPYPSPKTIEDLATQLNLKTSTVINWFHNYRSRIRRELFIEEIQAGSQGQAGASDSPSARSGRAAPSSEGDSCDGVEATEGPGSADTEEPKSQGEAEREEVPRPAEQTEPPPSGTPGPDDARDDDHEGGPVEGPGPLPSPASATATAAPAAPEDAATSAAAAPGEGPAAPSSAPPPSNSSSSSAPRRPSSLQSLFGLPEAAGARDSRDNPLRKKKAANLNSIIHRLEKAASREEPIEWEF
UniProt Q7L014, sequence (Q7L014 whole entry, looked up): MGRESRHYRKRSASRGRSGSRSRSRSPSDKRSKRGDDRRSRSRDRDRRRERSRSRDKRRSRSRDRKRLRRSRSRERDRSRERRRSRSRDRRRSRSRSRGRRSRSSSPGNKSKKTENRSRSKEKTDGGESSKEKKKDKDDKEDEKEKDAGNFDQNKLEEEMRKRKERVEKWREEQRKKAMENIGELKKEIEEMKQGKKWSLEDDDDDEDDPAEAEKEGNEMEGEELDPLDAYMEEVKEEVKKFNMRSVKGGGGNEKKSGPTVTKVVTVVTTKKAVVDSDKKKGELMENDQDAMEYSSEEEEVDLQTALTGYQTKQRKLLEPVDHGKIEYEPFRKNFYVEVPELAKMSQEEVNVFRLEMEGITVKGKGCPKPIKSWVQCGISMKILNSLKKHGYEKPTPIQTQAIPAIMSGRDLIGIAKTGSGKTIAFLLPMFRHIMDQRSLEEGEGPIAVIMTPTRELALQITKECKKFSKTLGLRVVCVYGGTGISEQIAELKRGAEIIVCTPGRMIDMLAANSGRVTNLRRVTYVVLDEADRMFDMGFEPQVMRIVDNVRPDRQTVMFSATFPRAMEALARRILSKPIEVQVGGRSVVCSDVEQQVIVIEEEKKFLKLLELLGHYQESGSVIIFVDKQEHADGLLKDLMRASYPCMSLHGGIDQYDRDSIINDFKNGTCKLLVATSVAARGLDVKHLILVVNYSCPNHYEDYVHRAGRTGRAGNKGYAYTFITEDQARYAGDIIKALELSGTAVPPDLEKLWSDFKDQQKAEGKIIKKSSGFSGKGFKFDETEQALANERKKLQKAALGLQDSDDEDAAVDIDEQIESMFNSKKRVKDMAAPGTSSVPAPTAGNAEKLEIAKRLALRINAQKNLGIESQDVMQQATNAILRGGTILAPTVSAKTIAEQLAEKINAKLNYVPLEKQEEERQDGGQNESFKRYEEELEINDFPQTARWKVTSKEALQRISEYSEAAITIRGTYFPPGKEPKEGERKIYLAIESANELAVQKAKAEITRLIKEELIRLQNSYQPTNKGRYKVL
UniProt Q15392, sequence (Q15392 whole entry, looked up): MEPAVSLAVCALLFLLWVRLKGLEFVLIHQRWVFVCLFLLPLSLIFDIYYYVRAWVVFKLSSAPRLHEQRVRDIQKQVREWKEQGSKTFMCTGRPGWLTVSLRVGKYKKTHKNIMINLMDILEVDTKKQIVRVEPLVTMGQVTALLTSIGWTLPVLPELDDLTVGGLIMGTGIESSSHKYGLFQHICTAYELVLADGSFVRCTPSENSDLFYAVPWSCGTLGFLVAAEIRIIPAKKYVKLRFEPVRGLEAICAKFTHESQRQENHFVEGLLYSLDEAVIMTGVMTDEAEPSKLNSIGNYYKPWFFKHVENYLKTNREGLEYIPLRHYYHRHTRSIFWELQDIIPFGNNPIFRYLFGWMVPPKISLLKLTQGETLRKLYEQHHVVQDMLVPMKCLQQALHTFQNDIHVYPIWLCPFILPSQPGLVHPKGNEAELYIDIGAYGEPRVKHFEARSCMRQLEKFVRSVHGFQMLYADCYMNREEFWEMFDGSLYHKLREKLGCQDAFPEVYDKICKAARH
UniProt Q96GG9, sequence (Q96GG9 whole entry, looked up): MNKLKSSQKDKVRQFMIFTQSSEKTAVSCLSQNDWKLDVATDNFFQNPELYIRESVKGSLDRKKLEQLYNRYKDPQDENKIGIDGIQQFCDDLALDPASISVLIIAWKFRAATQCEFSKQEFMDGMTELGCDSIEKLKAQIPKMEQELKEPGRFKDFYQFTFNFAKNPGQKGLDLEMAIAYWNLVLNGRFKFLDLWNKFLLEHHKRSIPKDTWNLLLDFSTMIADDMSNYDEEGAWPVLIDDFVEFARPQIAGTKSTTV

Compound in the test: COC(=O)[C@H](CCSC)NC(=O)C1=C(C=C(C=C1)NC[C@H](CS)N)C2=CC=CC=C2
The test is described as follows: log2 fold change, soluble protein after heating vs DMSO (PISA); higher = thermal stabilisation; K562 cells, 10 uM, 30 min; active = over 0.2 and 3.5 SD of the protein, either way, in both replicates (recomputed). The essentials:
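K562 cells at 2×10^6 cells/mL were treated for 30 min with 10 μM compound, and aliquots were heated for 3 min over 48°C-58°C before pooling. Extraction used PBS with 0.5% NP-40 at 4°C, and soluble protein was the supernatant after 21,000xg for 90 min, measured by TMTpro 16plex LC-MS/MS with channel sums equalised. Thermal stability values, relative to control samples and from duplicates, are log2 fold changes.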
For the target DDB1 (UniProt Q16531), the log2 fold change is 0.

As for DNM2 (UniProt P50570), the log2 fold change was -0.03.

For ESS2 (UniProt Q96DF8), the log2 fold change was 0.01.

Take DCUN1D1 (UniProt Q96GG9): the log2 fold change is -0.011. In the case of EXOC4 (UniProt Q96A65), the log2 fold change was 0.01. For EDC4 (UniProt Q6P2E9), the log2 fold change was 0.005. As for DAB2 (UniProt P98082), the log2 fold change was -0.13.

On to DHRS7B (UniProt Q6IAN0), for which the log2 fold change is -0.016. For the target F5 (UniProt P12259), the log2 fold change is 0.039. In the case of DDX46 (UniProt Q7L014), the log2 fold change was -0.085. Under EXTL2 (UniProt Q9UBQ6) stands 0.13; under DYNC1LI2 (UniProt O43237), 0.016; under EFL1 (UniProt Q7Z2Z2), -0.014.

Consider CUX1 isoform 3 (UniProt P39880), for which the log2 fold change was 0.01.

With FAM114A2 (UniProt Q9NRY5), the log2 fold change is 0.025.

As to CTSH (UniProt P09668), the log2 fold change is 0.02. Take DHX36 (UniProt Q9H2U1): the log2 fold change is 0.011.

Turning to DNAH11 (UniProt Q96DT5), the log2 fold change is 0.049. For DPH5 isoform 5 (UniProt Q9H2P9), the log2 fold change was 0.004. The figure for DHCR24 (UniProt Q15392) is 0.01. For DHRS13 (UniProt Q6UX07), the log2 fold change is -0.114. On to CUX1 isoform 2 (UniProt Q13948), for which the log2 fold change is -0.062.

Take DBNL isoform 3 (UniProt Q9UJU6): the log2 fold change was -0.004.
